Source: PubChem BioAssay (NCATS)
Inconclusive results are not listed. Active and inactive are the calls of the source. Unless noted, calls follow the shape of the dose curve; as a rule, active = well fitted curve in the direction sought with a large enough effect; inconclusive = small, poorly fitted or top-dose-only effect, or another doubt; inactive = no such curve, though single readings can be large; an effect the other way counts as inactive or inconclusive.

Tests used:
[1] = AP1 Signaling Pathway (AID 357; active = well fitted curve in either direction with a large enough effect, not every such curve was filed as active;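 also: ME-180 reporter cells stimulated with EGF at its EC50 level; % is scaled to controls: 0 for no effect and ±100 for the full control effect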); conditions: ME-180 AP-1-bla reporter, EGF-induced, beta-lactamase ratio, 5 h; at 17.2 µM (top of the series) unless noted
Procedure, shortened: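 A ratiometric CCF4 readout (405 nm excitation; 460 and 530 nm emission) quantified AP-1-driven beta-lactamase in ME-180 cells after 5 h with compound and EC50 EGF; AC50 values were derived for activators and inhibitors.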

[2] = NFAT Signaling Pathway (AID 444; active = well fitted curve in either direction with a large enough effect, not every such curve was filed as active;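 also: carbachol stimulus at about its EC50 of 1 µM final; % is scaled to controls: 0 for no effect and ±100 for the full control effect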); conditions: Jurkat NFAT-bla M1, carbachol, beta-lactamase ratio, 5 h; at 17.2 µM (top of the series) unless noted
Procedure, shortened: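 Jurkat cells with NFAT-driven β-lactamase reporter and co-expressed M1 receptor, stimulated with carbachol (final 1 uM, ~EC50), compound titration, 5 h at 37 °C. CCF4 loaded 1 h at RT; 460/530 nm ratio gave %activity and AC50.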

[3] = Stat Signaling Pathway (AID 446; active = well fitted curve in either direction with a large enough effect, not every such curve was filed as active;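 also: ME-180 cervical cancer cells given 40 pM IL-6 alongside compound; SIE-controlled beta-lactamase reporter measured as 460/530 nm FRET emission ratio; % is scaled to controls: 0 for no effect and ±100 for the full control effect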)
Procedure, shortened: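 FRET read-out (405 nm excitation, 460/530 nm emission) of a beta-lactamase reporter under a STAT-inducible element in ME-180 cervical carcinoma cells. Cells with compound receive 40 pM IL-6 for 5 h. Values are normalised to AC90 stimulation and AC90 JAK-inhibitor controls.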

[4] = target: Glucocorticoid receptor (Homo sapiens) (UniProt P04150); test: GR-GFP Redistribution (AID 450;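 active = compounds whose dose series gives a full or clear partial fitted curve of increased nuclear translocation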; also: potency is read from the fitted curve at half-maximal effect); conditions: U2OS GR-GFP nuclear translocation, laser cytometry, 2 h
Sequence of Glucocorticoid receptor (Homo sapiens) (P04150 whole entry, looked up, the tested form may be a part): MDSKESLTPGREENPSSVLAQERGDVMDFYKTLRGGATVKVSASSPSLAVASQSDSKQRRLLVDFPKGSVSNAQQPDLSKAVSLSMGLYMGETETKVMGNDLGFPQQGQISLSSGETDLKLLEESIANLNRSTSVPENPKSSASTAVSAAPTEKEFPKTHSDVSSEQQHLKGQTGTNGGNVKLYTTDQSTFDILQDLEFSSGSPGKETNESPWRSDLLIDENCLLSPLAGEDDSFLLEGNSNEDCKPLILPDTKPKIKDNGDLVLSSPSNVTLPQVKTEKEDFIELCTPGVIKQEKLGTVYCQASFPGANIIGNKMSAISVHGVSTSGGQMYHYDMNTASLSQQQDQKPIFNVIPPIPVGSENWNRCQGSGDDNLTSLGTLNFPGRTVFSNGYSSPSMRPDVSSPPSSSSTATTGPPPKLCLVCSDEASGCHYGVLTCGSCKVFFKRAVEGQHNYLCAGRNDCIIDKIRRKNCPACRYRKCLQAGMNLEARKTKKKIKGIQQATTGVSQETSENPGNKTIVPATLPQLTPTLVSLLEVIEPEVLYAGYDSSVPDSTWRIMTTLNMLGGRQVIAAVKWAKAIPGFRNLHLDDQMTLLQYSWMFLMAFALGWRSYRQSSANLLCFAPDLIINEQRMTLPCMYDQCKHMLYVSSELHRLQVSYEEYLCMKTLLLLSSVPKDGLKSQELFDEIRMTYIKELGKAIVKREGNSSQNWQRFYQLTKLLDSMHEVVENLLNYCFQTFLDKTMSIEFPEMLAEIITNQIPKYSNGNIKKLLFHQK

[5] = target: Glucocorticoid receptor (Homo sapiens) (UniProt P04150); test: GR-EFC Redistribution (AID 451; calls by dose curve; also: potency is read from the fitted curve at half-maximal effect); conditions: CHO-K1 GR-EFC translocation, beta-gal luminescence, 2 h
Procedure, shortened: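 CHO-K1 cells expressing nuclear EA and GR-ED fragments of b-gal; compounds titrated up to 46 uM final, 2 h at 37 C. GR nuclear translocation read as complemented b-gal luminescence after 1 h RT detection.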

[6] = target: Mitogen-activated protein kinase 10 (Mus musculus) (UniProt Q61831); test: JNK3 AlphaScreen Assay (AID 530; active = well fitted curve in either direction with a large enough effect, not every such curve was filed as active;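 also: kinase came from lysate of stimulated human HepG2 cells; signal reports phosphorylation of biotinylated GST-cJun 1-79 at Ser73 with 10 µM ATP; % is scaled to controls: 0 for no effect and ±100 for the full control effect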)
Procedure, shortened: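 Activity was read by AlphaScreen after JNK3-containing HepG2 lysate (cytokine pre-activated) phosphorylated biotinylated GST-cJun with 10 uM ATP at room temperature. Phospho-Ser73 cJun antibody with Protein-A acceptor beads provided detection.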

[7] = target: 3',5'-cyclic-AMP phosphodiesterase 4B (Homo sapiens) (UniProt Q07343); test: qHTS Assay for Inhibitors of PDE-IV (AID 607; active = well fitted activation curve with a large enough effect in the main read-out, with a control signal flat, not every such curve was filed as active; also: % of control where 0% means no effect)
Sequence of 3',5'-cyclic-AMP phosphodiesterase 4B (Homo sapiens) (Q07343 whole entry, looked up): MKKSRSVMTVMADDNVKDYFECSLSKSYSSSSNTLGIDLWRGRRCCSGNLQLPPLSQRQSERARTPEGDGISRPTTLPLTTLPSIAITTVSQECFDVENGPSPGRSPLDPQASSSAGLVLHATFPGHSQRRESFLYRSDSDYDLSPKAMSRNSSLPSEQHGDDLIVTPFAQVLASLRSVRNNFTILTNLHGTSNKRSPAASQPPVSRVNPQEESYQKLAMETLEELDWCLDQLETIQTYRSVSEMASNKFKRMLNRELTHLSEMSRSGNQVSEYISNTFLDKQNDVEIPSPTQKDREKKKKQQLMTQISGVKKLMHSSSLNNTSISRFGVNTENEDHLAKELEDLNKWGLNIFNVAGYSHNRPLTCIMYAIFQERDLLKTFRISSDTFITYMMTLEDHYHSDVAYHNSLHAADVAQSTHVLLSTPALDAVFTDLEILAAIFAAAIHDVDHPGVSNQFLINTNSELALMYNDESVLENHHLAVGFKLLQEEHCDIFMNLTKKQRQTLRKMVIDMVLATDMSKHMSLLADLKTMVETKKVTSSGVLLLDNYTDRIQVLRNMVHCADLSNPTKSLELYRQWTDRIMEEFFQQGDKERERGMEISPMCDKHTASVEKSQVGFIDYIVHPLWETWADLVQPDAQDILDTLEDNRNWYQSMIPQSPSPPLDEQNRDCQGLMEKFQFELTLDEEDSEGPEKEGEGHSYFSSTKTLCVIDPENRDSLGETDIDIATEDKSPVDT
Procedure, shortened: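 Cell-based read-out of cAMP via a modified cyclic nucleotide-gated channel and membrane potential dye (535/590 nm) in HEK293 cells expressing PDE4 endogenously. Compounds tested up to 22.9 uM final; 100 uM RO 20-1724 reference.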

[8] = target: Guanine nucleotide-binding protein G(i) subunit alpha-1 (Homo sapiens) (UniProt P63096); test: qHTS Assay for Inhibitors of RGS12 GoLoco Motif Activity (Green Fluorophore) (AID 879); also: potency is read from the fitted curve at half-maximal effect
Sequence of Guanine nucleotide-binding protein G(i) subunit alpha-1 (Homo sapiens) (P63096 whole entry, looked up): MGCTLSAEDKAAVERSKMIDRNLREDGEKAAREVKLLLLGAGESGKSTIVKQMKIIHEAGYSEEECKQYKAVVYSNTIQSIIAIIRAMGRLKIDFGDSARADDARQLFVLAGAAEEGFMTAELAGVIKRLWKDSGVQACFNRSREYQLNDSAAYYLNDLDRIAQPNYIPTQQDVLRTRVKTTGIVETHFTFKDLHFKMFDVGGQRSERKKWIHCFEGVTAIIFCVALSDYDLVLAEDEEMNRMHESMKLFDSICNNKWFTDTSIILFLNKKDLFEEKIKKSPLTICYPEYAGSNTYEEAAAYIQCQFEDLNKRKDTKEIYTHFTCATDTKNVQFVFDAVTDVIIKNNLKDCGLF
Procedure, shortened: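 A drop in FITC polarization marked displacement of the FITC-tagged RGS12 GoLoco peptide (10 nM) from Gαi1 (50 nM). Compounds were incubated 10 min at room temperature in Tris pH 7.5 buffer containing 150 mM NaCl, 0.1 mM GDP and 0.05% NP40; unlabeled peptide titration served as control.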

[9] = target: Cytochrome P450 3A4 (Homo sapiens) (UniProt P08684); test: qHTS Assay for Activators of Cytochrome P450 3A4 (AID 885); also: nearly all actives have a fitted effect of over 65% in size
Sequence of Cytochrome P450 3A4 (Homo sapiens) (P08684 whole entry, looked up): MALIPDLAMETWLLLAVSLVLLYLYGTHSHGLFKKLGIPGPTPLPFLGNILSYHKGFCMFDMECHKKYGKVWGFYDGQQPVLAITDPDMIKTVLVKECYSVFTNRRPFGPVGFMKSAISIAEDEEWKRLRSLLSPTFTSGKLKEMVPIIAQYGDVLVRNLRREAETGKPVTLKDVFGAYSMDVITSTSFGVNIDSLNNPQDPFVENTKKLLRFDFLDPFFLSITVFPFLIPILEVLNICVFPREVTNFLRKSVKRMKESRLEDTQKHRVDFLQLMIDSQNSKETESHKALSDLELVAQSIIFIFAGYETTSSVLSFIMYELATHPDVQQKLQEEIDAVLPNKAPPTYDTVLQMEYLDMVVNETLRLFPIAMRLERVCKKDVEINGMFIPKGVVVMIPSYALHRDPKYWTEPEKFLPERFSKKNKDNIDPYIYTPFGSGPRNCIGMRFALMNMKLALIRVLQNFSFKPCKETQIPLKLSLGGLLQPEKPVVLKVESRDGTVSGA
Procedure, shortened: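 Luminescent readout of luciferin formed from 25 uM Luciferin-PPXE (KM level) by 20 nM CYP3A4 in 200 mM KPO4, with 60 min NADPH-driven reaction at room temperature after 10 min compound exposure. Ketoconazole (57 uM) defined 100% inhibition.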

[10] = qHTS Assay for Identification of Small Molecule Antagonists for NFkB Signaling Pathway (AID 895; active = well fitted inhibition curve with a large enough effect in the signal ratio, with a control signal flat, not every such curve was filed as active; the % refers to the signal ratio; also: % is scaled to controls: 0 for no effect and ±100 for the full control effect)
Procedure, shortened: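 ME-180 NFkB-bla cells (beta-lactamase under NFkB response element), plated overnight, treated with compound then 10 pM TNF alpha (about EC50) for 5 hrs at 37 C. LiveBLAzer FRET read at 460/530 nm emission, 405 nm excitation.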

[11] = qHTS Assay for Identification of Small Molecule Agonists for Thrombopoietin (TPO) Signaling Pathway (AID 917); also: % is scaled to controls: 0 for no effect and ±100 for the full control effect
Procedure, shortened: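 Human TPO receptor–transfected Ba/F3 cells (murine, IL-3-dependent) in IL-3-deficient medium; compounds plus TPO at EC50, 26 pM final; 24 hrs, 37 C; GpIIb-luciferase luminescence after 10 min RT detection.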

[12] = target: Pyruvate kinase PKM (Homo sapiens) (UniProt P14618); test: qHTS Assay for Activators of Human Muscle Pyruvate Kinase (AID 954; active = well fitted curve in the direction sought with a large enough effect, not every such curve was filed as active;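 also: 0% = uninhibited enzyme and -100% = no enzyme or full thiadiazolimine inhibition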)
Sequence of Pyruvate kinase PKM (Homo sapiens) (P14618 whole entry, looked up): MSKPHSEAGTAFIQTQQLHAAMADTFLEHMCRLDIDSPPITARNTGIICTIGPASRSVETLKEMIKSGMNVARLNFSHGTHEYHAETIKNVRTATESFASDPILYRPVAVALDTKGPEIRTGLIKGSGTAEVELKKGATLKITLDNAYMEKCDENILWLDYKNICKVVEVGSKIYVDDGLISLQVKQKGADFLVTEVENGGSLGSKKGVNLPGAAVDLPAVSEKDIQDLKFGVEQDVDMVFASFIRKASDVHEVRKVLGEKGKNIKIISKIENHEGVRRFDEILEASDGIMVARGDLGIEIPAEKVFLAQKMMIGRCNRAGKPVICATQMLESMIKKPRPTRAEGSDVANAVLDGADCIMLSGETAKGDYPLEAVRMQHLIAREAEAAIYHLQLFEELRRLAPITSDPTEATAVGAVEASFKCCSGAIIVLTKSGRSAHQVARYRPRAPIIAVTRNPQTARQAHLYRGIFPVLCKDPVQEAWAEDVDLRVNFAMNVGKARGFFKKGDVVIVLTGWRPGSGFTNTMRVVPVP
Procedure, shortened: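 ATP production by PKM2 detected via luciferase luminescence after 1 h room-temperature reaction (0.1 nM enzyme, PEP at Km 0.5 mM, ADP 0.1 mM, pH 7.2 imidazole buffer). Inhibition scaled to no-enzyme control; activation referenced to 0.3 nM enzyme wells.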

[13] = target: Alpha-galactosidase (Coffea arabica) (UniProt Q42656); test: Counterscreen for Glucocerebrosidase Inhibitors: qHTS Assay for Coffee Bean alpha-Galactosidase at pH 4.5 (AID 957);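 also: plate controls were enzyme alone for no effect and no enzyme for full effect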
Sequence of Alpha-galactosidase (Coffea arabica) (Q42656 whole entry, looked up): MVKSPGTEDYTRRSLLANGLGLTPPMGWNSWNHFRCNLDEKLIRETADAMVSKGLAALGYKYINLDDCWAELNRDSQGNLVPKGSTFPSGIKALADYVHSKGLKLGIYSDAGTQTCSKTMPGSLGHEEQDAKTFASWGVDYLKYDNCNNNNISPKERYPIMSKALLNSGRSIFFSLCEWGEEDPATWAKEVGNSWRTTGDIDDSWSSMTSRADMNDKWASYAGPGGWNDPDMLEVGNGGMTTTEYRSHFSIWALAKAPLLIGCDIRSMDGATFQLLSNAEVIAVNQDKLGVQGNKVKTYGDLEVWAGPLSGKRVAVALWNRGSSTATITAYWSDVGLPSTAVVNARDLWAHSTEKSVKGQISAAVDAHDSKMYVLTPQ
Procedure, shortened: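 Fluorogenic qHTS at pH 4.5 (citrate buffer with Tween-20): 2 nM enzyme, 80 uM 4-MU-alpha-galactoside substrate, compound titrated 0.7 nM to 77 uM, 20 min room temperature. Glycine/NaOH stop; 4-MU read Ex 365/Em 440; Hill-equation AC50 against no-enzyme and enzyme controls.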

[14] = target: Alpha-galactosidase A (Homo sapiens) (UniProt P06280); test: Counterscreen for Glucocerebrosidase Inhibitors: qHTS Assay for Human alpha-Galactosidase at pH 4.5 (AID 992); also: 0% is about no effect
Sequence of Alpha-galactosidase A (Homo sapiens) (P06280 whole entry, looked up): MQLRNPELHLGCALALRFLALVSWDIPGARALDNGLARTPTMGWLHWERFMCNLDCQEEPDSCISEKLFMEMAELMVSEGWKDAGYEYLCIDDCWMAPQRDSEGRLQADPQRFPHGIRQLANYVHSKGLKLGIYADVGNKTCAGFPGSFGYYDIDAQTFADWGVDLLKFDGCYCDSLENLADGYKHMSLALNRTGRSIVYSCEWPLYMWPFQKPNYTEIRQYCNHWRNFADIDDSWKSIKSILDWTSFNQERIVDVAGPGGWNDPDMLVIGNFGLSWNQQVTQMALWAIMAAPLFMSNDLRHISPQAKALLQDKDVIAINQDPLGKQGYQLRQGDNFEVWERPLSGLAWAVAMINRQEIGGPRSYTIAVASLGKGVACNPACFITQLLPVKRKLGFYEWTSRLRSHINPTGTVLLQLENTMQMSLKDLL
Procedure, shortened: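 Fluorogenic 1536-well qHTS at pH 4.5 (citrate, Tween-20): 2 nM enzyme, 80 uM 4-MU-alpha-galactoside, 20 min room temperature, NaOH/glycine stop. Titration 0.7 nM to 77 uM, data normalized to no-enzyme and full-activity controls, Hill-fitted AC50.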

[15] = target: alpha-glucosidase (Oryza sativa, rice) (UniProt Q653V4); test: Counterscreen for Glucocerebrosidase Inhibitors: qHTS Assay for Rice alpha-Glucosidase at pH 5.0 (AID 997);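 also: 0% = full activity with enzyme and -100% = basal without enzyme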
Procedure, shortened: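 Endpoint fluorogenic assay at pH 5.0: compounds (0.7 nM to 77 uM) titrated against 4 nM rice enzyme and 400 uM 4-MU-alpha-glucoside for 20 min at room temperature; NaOH/glycine stop, read ex 365/em 440 nm, Hill-fitted AC50.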

[16] = target: Alpha-galactosidase (Coffea arabica) (UniProt Q42656); test: Counterscreen for Glucocerebrosidase Inhibitors: qHTS Assay for Coffee Bean alpha-Galactosidase at pH 5.9 (AID 998);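 also: plate controls were uninhibited enzyme for no effect and no-enzyme basal signal for full effect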
Procedure, shortened: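 Enzyme 2 nM + cpd (0.7 nM–77 uM titration) + 4-MU-alpha-Gal 80 uM, pH 5.9 citrate/Tween-20, RT 20 min, NaOH/glycine stop pH 10, fluor 365/440. Normalized to no-enzyme and full-activity controls; Hill-fit AC50.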

[17] = target: Cytochrome P450 2D6 (Homo sapiens) (UniProt P10635); test: qHTS Assay for Inhibitors and Substrates of Cytochrome P450 2D6 (AID 891);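 also: luciferin methyl ether substrate demethylated by CYP2D6 with NADPH regeneration; % is scaled to controls: 0 for no effect and ±100 for the full control effect; nearly all actives have a fitted effect of over 60% in size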
Sequence of Cytochrome P450 2D6 (Homo sapiens) (P10635 whole entry, looked up): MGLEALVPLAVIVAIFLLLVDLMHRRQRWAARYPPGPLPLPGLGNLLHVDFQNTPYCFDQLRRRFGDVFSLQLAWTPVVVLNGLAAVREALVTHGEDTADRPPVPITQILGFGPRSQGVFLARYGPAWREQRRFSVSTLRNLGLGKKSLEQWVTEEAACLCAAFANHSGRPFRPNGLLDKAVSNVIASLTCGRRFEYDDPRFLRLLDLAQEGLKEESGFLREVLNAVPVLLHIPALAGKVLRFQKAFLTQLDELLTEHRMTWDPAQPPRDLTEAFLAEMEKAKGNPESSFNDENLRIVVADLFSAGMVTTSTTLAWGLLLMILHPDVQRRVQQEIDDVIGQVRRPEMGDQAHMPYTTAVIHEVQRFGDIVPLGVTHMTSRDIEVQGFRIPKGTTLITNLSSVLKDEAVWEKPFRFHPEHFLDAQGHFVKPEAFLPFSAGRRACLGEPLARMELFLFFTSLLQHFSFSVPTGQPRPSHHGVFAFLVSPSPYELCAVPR
Procedure, shortened: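 Luminescent read-out of luciferin formed by 5 nM human CYP2D6 demethylating 30 uM Luciferin-ME EGE (Km level) over 60 min at room temperature after NADPH regeneration addition. Data normalized to full inhibition by 1.43 uM quinidine.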

[18] = target: Cytochrome P450 2C19 (Homo sapiens) (UniProt P33261); test: qHTS Assay for Inhibitors and Substrates of Cytochrome P450 2C19 (AID 899); also: % is scaled to controls: 0 for no effect and ±100 for the full control effect; nearly all actives have a fitted effect of over 60% in size
Procedure, shortened: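 Signal comes from luciferase acting on luciferin released by CYP2C19-mediated hydroxylation of Luciferin-H EGE, 10uM (KM). Assay mix: 5nM enzyme, 50mM KPO4; 60 min at 37C with NADPH regeneration. Data normalized against 57uM ketoconazole.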

[19] = qHTS Assay for Identification of Small Molecule Antagonists for Thrombopoietin (TPO) Signaling Pathway (AID 918); conditions: TPO-dependent cell signaling reporter, antagonist mode; also: potency is read from the fitted curve at half-maximal effect; nearly all actives have a fitted effect of over 60% in size
Procedure, shortened: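 Inhibition read as reduced luciferase luminescence after 24 h at 37 C in IL-3-deprived Ba/F3 cells carrying human TPO receptor and GPIIb-promoter reporter, stimulated with 26 pM TPO (final, its EC50) alongside compound.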

[20] = target: Muscarinic acetylcholine receptor M1 (Rattus norvegicus) (UniProt P08482); test: qHTS Assay for Antagonists of Acetylcholine Muscarinic M1 Receptor: Kinetic Measurement of Intracellular Calcium Response (AID 943);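 also: Fluo-4 calcium signal as peak divided by basal fluorescence over 4 min; nearly all actives have a fitted effect of over 75% in size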
Sequence of Muscarinic acetylcholine receptor M1 (Rattus norvegicus) (P08482 whole entry, looked up): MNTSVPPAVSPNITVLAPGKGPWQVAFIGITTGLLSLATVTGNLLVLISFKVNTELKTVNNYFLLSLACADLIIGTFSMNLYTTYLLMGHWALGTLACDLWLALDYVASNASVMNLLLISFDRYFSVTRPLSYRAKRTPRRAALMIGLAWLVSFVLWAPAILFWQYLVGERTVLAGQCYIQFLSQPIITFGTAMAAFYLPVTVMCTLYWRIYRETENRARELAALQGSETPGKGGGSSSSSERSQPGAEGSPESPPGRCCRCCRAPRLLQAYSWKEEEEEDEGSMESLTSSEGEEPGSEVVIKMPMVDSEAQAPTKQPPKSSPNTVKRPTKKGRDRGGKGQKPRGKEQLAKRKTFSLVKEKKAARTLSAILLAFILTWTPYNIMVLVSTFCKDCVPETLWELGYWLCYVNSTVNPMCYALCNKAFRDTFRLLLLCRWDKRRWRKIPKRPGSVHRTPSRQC
Procedure, shortened: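 Antagonism measured as reduction of carbachol-evoked (EC80, 100 nM final) calcium flux in rat M1-CHO cells after 10 min compound exposure. Fluo-4 signal read kinetically; ratio of maximal to basal fluorescence.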

[21] = target: Muscarinic acetylcholine receptor M1 (Rattus norvegicus) (UniProt P08482); test: qHTS Assay for Antagonists of Acetylcholine Muscarinic M1 Receptor: Measurement of IP-One Response (AID 944); also: nearly all actives have a fitted effect of over 75% in size
Procedure, shortened: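 IP1 accumulation measured via TR-FRET between d2-IP1 and Eu-cryptate anti-IP1 antibody after carbachol (200 nM, EC80) stimulation for 30 min; rat M1-transfected CHO cells received compound 10 min before agonist.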

[22] = target: Pyruvate kinase PKM (Homo sapiens) (UniProt P14618); test: qHTS Assay for Inhibitors of Human Muscle Pyruvate Kinase (AID 958)
Procedure, shortened: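 Human PKM2 activity is measured as ATP generation, detected by luciferase-coupled luminescence. The enzyme (0.1 nM) acts on 0.5 mM PEP and 0.1 mM ADP for 1 h at ambient temperature; data are normalized to uninhibited and full-inhibition wells.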

[23] = target: Ubiquitin carboxyl-terminal hydrolase 1 (Homo sapiens) (UniProt O94782); test: Inhibitors of USP1/UAF1: Pilot qHTS (AID 504865);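 also: rhodamine fluorescence freed from ubiquitin-rhodamine substrate followed over time; top concentration of the series differs between compounds; % is scaled to controls: 0 for no effect and ±100 for the full control effect; nearly all actives have a fitted effect of over 35% in size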
Procedure, shortened: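 Enzyme-free wells gave the negative control, while test wells held 1nM USP1/UAF1 preincubated with compound for 15 min at room temperature. Ub-Rho at 150nM final started the reaction, and fluorescence at 480/540 nm was recorded kinetically.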

C[N+]1(C)CCO[C@@](O)(c2ccc(-c3ccc([C@]4(O)C[N+](C)(C)CCO4)cc3)cc2)C1
inactive: activity change, negative = inhibition [1] -2.41% [at 38 µM] | activity change, negative = inhibition [2] -10.8% [at 38 µM] | outcome [3] | Potency [4] > 46 µM | Potency [5] > 46 µM | outcome [6] | outcome [7] | Potency [8] | Potency [9] | Potency [10] | outcome [11] | outcome [12] | outcome [13] | outcome [14] | outcome [15] | outcome [16]

CCCCCCn1c(O)c(C=Nc2c(C)n(C)n(-c3ccccc3)c2=O)c(=O)[nH]c1=O
inactive: activity change, negative = inhibition [1] -18.8% | outcome [3] | Potency [4] > 20.6 µM

N[C@@H](Cc1cc(O)c(O)cc1O)C(=O)O
active: Potency [8] 15.8 µM | Potency [19] 12.6 µM
inactive: activity change, negative = inhibition [1] -19.5% [at 38 µM] | activity change, negative = inhibition [2] 3.11% [at 38 µM] | Potency [4] > 46 µM | Potency [5] > 46 µM | outcome [7] | Potency [9] | Potency [17] | Potency [18] | Potency [20] | Potency [21] | outcome [13] | Potency [22] | outcome [14] | outcome [15] | outcome [16]

C[C@H]1C[C@@H](C)C(=O)[C@@H]([C@H](O)CC2CC(=O)NC(=O)C2)C1
inactive: outcome [6] | outcome [7] | Potency [23]
active: activity change, negative = inhibition [1] -97.3% | activity change, negative = inhibition [2] -119%

C[C@H](N)c1cccc(Cl)c1Cl
inactive: activity change, negative = inhibition [1] 19.1% [at 38 µM] | activity change, negative = inhibition [2] 7.99% [at 38 µM] | Potency [4] > 46 µM | Potency [5] > 46 µM | outcome [6] | outcome [7] | Potency [8] | Potency [9] | outcome [11] | Potency [21] | outcome [12] | outcome [13] | outcome [14] | outcome [15] | outcome [16]

NC(=NCCC[C@@H](N)C(=O)O)N[N+](=O)[O-]
inactive: activity change, negative = inhibition [1] 2.85% [at 38 µM] | activity change, negative = inhibition [2] 2.93% [at 38 µM] | outcome [3] | Potency [4] > 46 µM | Potency [5] > 46 µM | outcome [6] | outcome [7]

CC[C@H](CO)NC(=O)[C@@H]1C=C2c3cccc4[nH]cc(c34)C[C@@H]2N(C)C1
inactive: activity change, negative = inhibition [1] 2.51% [at 38 µM] | activity change, negative = inhibition [2] -0.886% [at 38 µM] | outcome [3] | Potency [4] > 46 µM | Potency [5] > 46 µM | outcome [6] | outcome [7] | outcome [11] | outcome [12] | outcome [13] | outcome [14] | outcome [15] | outcome [16]
